For 38 compounds, growth results are on record in PubChem BioAssay (NCI).

Each structure is given as a SMILES string. The panel holds about 83,000 compounds, 20% with a hit somewhere; the sample as a whole holds those more often.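 The test compound was applied at a single concentration to cells in 96-well plates for 48 hours, and percent growth was recorded.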 Activity calls are given as the source filed them. How the source made its calls: active means growth percent below 10; inactive means the rest.

In one test the test system is IGROV1 ovarian. Put plainly: NCI-60 one-dose screen, 48 h (100 = growth as untreated, 0 = no growth, -100 = all killed). Conditions: 10 µM unless noted.
Consider `CCN(CC)CCCC(C)Nc1ccnc2cc(Cl)c(SCc3ccccc3)cc12` (stereo not drawn), for which the growth is -26.7% (active).

On to `NC(=S)Cc1ccccc1`, for which the growth was 107% (inactive).

For `COc1cc(C)cc2oc3oc(=O)c(C(=O)c4cc5cc(Br)ccc5o4)cc3c(=O)c12`, the growth was 92.8% (inactive).

Turning to `COc1ccc(OC)c([N+](=O)[O-])c1C(=O)CNC(C)=O`, the growth is 106% (inactive).

Take `CC(C)c1ccc(C(=O)Nc2nc3ccc(O)cc3s2)cc1`: the growth is 49.1% (inactive).

Regarding `CCOC(=O)c1ccc2nc(-c3c(C)nn(-c4ccccc4)c3N3CCOCC3)[nH]c2c1`, the growth was 81.4% (inactive).

For the compound `Nc1nc(SCc2cccc([N+](=O)[O-])c2)c2[nH]cnc2n1`, the growth was 89.2% (inactive).

Turning to `COc1ccc2nc3c(cc2c1)C(=O)CC(c1ccccc1)C3` (stereo not drawn), the growth was 35.8% (inactive).

As to `CCCC[C@@H](C=O)NC(=O)[C@H](CC(C)C)NC(=O)[C@H](CC(C)C)NC(=O)OCc1ccccc1`, the growth is 8.93% (active).

The subject of another test is OVCAR-3 ovarian. The description is as above. The settings on record: 10 µM unless noted.
On to `O=[N+]([O-])c1cc([N+](=O)[O-])c(NN=C(c2ccc(O)cc2)c2ccc(O)cc2)cc1Cl`, for which the growth was -94.6% (active).

Consider `Cc1cc(SC#N)ncn1`, for which the growth was 100% (inactive).

On to `O=C(N/N=C/c1c(Cl)cccc1Cl)c1cccc(Nc2ccnc(C(F)(F)F)c2)c1`, for which the growth was 137% (inactive).

Turning to `O=[N+]([O-])c1cc([N+](=O)[O-])c(C(F)(F)F)cc1NN=C(c1ccc(O)cc1)c1ccc(O)cc1`, the growth is 96.3% (inactive).

In the case of `N/C(=N\c1nc2ccccc2[nH]1)NC(=O)Cc1cccc2ccccc12`, the growth is 120% (inactive).

For the compound `O=C(Oc1ccc(Cl)cc1[N+](=O)[O-])Oc1ccc(Cl)cc1[N+](=O)[O-]`, the growth is 119% (inactive).

In the case of `C[C@@H](NC(=O)[C@@H](CC(=O)N1CCC(N2CCCCC2)CC1)N1C(=O)[C@@H](N2C(=O)OC[C@@H]2c2ccccc2)[C@H]1/C=C/c1cccc(Cl)c1)c1ccccc1`, the growth was 74.4% (inactive).

In the case of `COc1ccc2c3ccnc(C(F)(F)F)c3n(CCCCN)c2c1`, the growth was 47.3% (inactive).

For `CCOC(=O)c1c[nH]c2cc(OCC3CC3)c(OCC3CC3)cc2c1=O`, the growth was 109% (inactive).

With `COc1ccc(-c2nc3ccccn3c2/C=C/C(=O)c2cc(OC)c(OC)c(OC)c2)cc1OC`, the growth is 9.08% (active).

For the compound `CC(C)C1=NOC(=O)C1=Cc1cn(-c2ccccc2)nc1-c1cccc([N+](=O)[O-])c1`, the growth is 89.3% (inactive).

For `O=c1c2c3c(sc2n2cnnc2n1Cc1ccccc1)CCCC3`, the growth was 98% (inactive).

As for `COc1cc(C(=O)/C=C/c2c(-c3ccc(F)cc3)nc3sccn23)cc(OC)c1OC`, the growth was 4.69% (active).

In the case of `C=C(C)C1CCC2(C(=O)O)CCC3(C)C(CCC4C5(C)CCC(OC(=O)NCc6ccccc6)C(C)(C)C5CCC43C)C12` (stereo not drawn), the growth was 19% (inactive).

For the compound `O=C(N/N=C/c1ccc([N+](=O)[O-])cc1)c1ccc(Br)o1`, the growth was 121% (inactive).

As for `NC1=NC(=O)NC1(c1ccccc1)c1ccccc1`, the growth is 105% (inactive).

On to `CSc1nc2sc3cc(Cl)c(Cl)cc3n2c(=N)c1C#N`, for which the growth is 110% (inactive).

Consider `Cn1c(=O)c(C#N)c(-c2ccco2)n2c(S(=O)(=O)Cc3ccccc3)nnc12`, for which the growth is 103% (inactive).

For the compound `Nc1ccc2c(c1)Cc1cc(NC(=O)C(F)(F)F)ccc1-2`, the growth was 99.5% (inactive).

With `NC(=O)c1c(NC(=O)COC(=O)Cc2ccccc2F)sc2c1CCC2`, the growth is 112% (inactive).

With `Cc1cccc([N+](=O)[O-])c1I`, the growth is 118% (inactive).

Turning to `COc1ccc2nc3ccccc3c(NCCNCCO)c2c1`, the growth is -41.6% (active).

On to `Cc1cc(NN=C(c2ccc(O)cc2)c2ccc(O)cc2)c([N+](=O)[O-])cc1[N+](=O)[O-]`, for which the growth was 63.3% (inactive).

For `N#Cc1c(Cl)nc(SCC2CO2)nc1-c1ccccc1` (stereo not drawn), the growth is 137% (inactive).

Turning to `CCCCCCCCCCCCCCNC(=O)Nc1ccc(Cl)c(Cl)c1`, the growth is 15.5% (inactive).

As to `O=C1NC(=O)c2cc([N+](=O)[O-])cc3cccc1c23`, the growth was 112% (inactive).

As for `CCN(CC)CCSC(=O)C(O)(c1ccccc1)C1CCCC1` (stereo not drawn), the growth was 121% (inactive).

Consider `CCC(Br)(CC)C(=O)c1ccc(OCC(=O)O)c(Cl)c1Cl`, for which the growth is 116% (inactive).

As to `COc1ccc(C2CC(c3cc(OC)c(OC)c(OC)c3)=NN2C(C)=O)cc1OCC(=O)Nc1nc2ccc(C(F)(F)F)cc2s1` (stereo not drawn), the growth was 67.1% (inactive).

Another test has as its system HS 578T breast. The test is described as above. The settings on record: 10 µM unless noted.
Turning to `O=[N+]([O-])c1cc([N+](=O)[O-])c(NN=C(c2ccc(O)cc2)c2ccc(O)cc2)cc1Cl`, the growth was -55.6% (active).

As for `Cc1cc(SC#N)ncn1`, the growth is 105% (inactive).

On to `O=C(N/N=C/c1c(Cl)cccc1Cl)c1cccc(Nc2ccnc(C(F)(F)F)c2)c1`, for which the growth was 107% (inactive).

Turning to `O=[N+]([O-])c1cc([N+](=O)[O-])c(C(F)(F)F)cc1NN=C(c1ccc(O)cc1)c1ccc(O)cc1`, the growth was 108% (inactive).

In the case of `N/C(=N\c1nc2ccccc2[nH]1)NC(=O)Cc1cccc2ccccc12`, the growth is 84.1% (inactive).

Take `O=C(Oc1ccc(Cl)cc1[N+](=O)[O-])Oc1ccc(Cl)cc1[N+](=O)[O-]`: the growth is 104% (inactive).

Regarding `C[C@@H](NC(=O)[C@@H](CC(=O)N1CCC(N2CCCCC2)CC1)N1C(=O)[C@@H](N2C(=O)OC[C@@H]2c2ccccc2)[C@H]1/C=C/c1cccc(Cl)c1)c1ccccc1`, the growth is 63.2% (inactive).

Take `COc1ccc2c3ccnc(C(F)(F)F)c3n(CCCCN)c2c1`: the growth is 44.9% (inactive).

Take `CCOC(=O)c1c[nH]c2cc(OCC3CC3)c(OCC3CC3)cc2c1=O`: the growth is 103% (inactive).

Regarding `COc1ccc(-c2nc3ccccn3c2/C=C/C(=O)c2cc(OC)c(OC)c(OC)c2)cc1OC`, the growth was 6.05% (active).

On to `CC(C)C1=NOC(=O)C1=Cc1cn(-c2ccccc2)nc1-c1cccc([N+](=O)[O-])c1`, for which the growth was 29.7% (inactive).

With `O=c1c2c3c(sc2n2cnnc2n1Cc1ccccc1)CCCC3`, the growth was 94.2% (inactive).

In the case of `COc1cc(C(=O)/C=C/c2c(-c3ccc(F)cc3)nc3sccn23)cc(OC)c1OC`, the growth is 46.1% (inactive).

On to `CC(C)c1ccc(C(=O)Nc2nc3ccc(O)cc3s2)cc1`, for which the growth was 72.3% (inactive).

Consider `C=C(C)C1CCC2(C(=O)O)CCC3(C)C(CCC4C5(C)CCC(OC(=O)NCc6ccccc6)C(C)(C)C5CCC43C)C12` (stereo not drawn), for which the growth was 84.7% (inactive).

In the case of `O=C(N/N=C/c1ccc([N+](=O)[O-])cc1)c1ccc(Br)o1`, the growth is 127% (inactive).

For the compound `NC1=NC(=O)NC1(c1ccccc1)c1ccccc1`, the growth was 98.3% (inactive).

Regarding `CSc1nc2sc3cc(Cl)c(Cl)cc3n2c(=N)c1C#N`, the growth was 91.9% (inactive).

With `Cn1c(=O)c(C#N)c(-c2ccco2)n2c(S(=O)(=O)Cc3ccccc3)nnc12`, the growth is 124% (inactive).

On to `Nc1ccc2c(c1)Cc1cc(NC(=O)C(F)(F)F)ccc1-2`, for which the growth is 119% (inactive).

For the compound `NC(=O)c1c(NC(=O)COC(=O)Cc2ccccc2F)sc2c1CCC2`, the growth was 109% (inactive).

As for `Cc1cccc([N+](=O)[O-])c1I`, the growth is 113% (inactive).

Take `COc1ccc2nc3ccccc3c(NCCNCCO)c2c1`: the growth is -25.4% (active).

For the compound `Cc1cc(NN=C(c2ccc(O)cc2)c2ccc(O)cc2)c([N+](=O)[O-])cc1[N+](=O)[O-]`, the growth was 71.3% (inactive).

Turning to `N#Cc1c(Cl)nc(SCC2CO2)nc1-c1ccccc1` (stereo not drawn), the growth was 121% (inactive).

Take `CCCCCCCCCCCCCCNC(=O)Nc1ccc(Cl)c(Cl)c1`: the growth was 84.2% (inactive).

Take `O=C1NC(=O)c2cc([N+](=O)[O-])cc3cccc1c23`: the growth was 106% (inactive).

Turning to `CCN(CC)CCSC(=O)C(O)(c1ccccc1)C1CCCC1` (stereo not drawn), the growth is 110% (inactive).

On to `CCC(Br)(CC)C(=O)c1ccc(OCC(=O)O)c(Cl)c1Cl`, for which the growth is 107% (inactive).

Turning to `COc1ccc(C2CC(c3cc(OC)c(OC)c(OC)c3)=NN2C(C)=O)cc1OCC(=O)Nc1nc2ccc(C(F)(F)F)cc2s1` (stereo not drawn), the growth was 26.4% (inactive).
